# Laboratory results as given in PubChem BioAssay (NCATS).
# Several values for one entry are separate records, joined by “and”; a condition that tells them apart may be missing. Identical values can stand only once. Values without a mark were called inactive. Inconclusive results are not listed. Where a call stands in place of a potency, no number is given. Activity calls are given as the source filed them. Unless noted, the call rests on the fitted dose curve; in most records, active means well fitted curve in the direction sought with a large enough effect; inconclusive means small, poorly fitted or top-dose-only effect, or another doubt; inactive means no such curve, though single readings can be large; an effect the other way counts as inactive or inconclusive.
# Columns and labels:
# [1] = test system: OV90; experiment: Primary qHTS to identify gynecologic anti-cancer compounds using libraries of approved drugs and bioactive compounds (AID 1345084); conditions: Gynecologic cancer cell panel viability, ATPlite luminescence, 48 h; series mostly up to 57.5 µM; further: nearly all actives have a fitted effect of over 55% in size; further: potency means the concentration at half of the fitted maximal effect
# How it was run: (§1)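 Cells, 1,000 per well, plated 16 h, then exposed 48 h at 37 C to compounds. Viability by ATPlite luminescence after 15 min at room temperature.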
# [2] = test system: PA-1; experiment: as above; conditions: Gynecologic cancer cell panel viability, ATPlite luminescence, 48 h; series mostly up to 57.5 µM
# How it was run: as §1
# [3] = test system: SKOV3; experiment: as above; conditions: Gynecologic cancer cell panel viability, ATPlite luminescence, 48 h; series mostly up to 57.5 µM
# How it was run: as §1
# [4] = test system: Tov-21-G; experiment: as above; conditions: Gynecologic cancer cell panel viability, ATPlite luminescence, 48 h; series mostly up to 57.5 µM
# How it was run: as §1
# [5] = test system: Tov112D; experiment: as above; conditions: Gynecologic cancer cell panel viability, ATPlite luminescence, 48 h; series mostly up to 57.5 µM
# How it was run: as §1
# [6] = Drug repurposing screens with cells derived from glioblastoma tumor samples (AID 1345199); conditions: GBM patient neurospheres viability, ATP luminescence, 48 h; further: nearly all actives have a fitted effect of over 40% in size; further: potency means the concentration at half of the fitted maximal effect
# How it was run: (§2)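 Primary testing used CD133+ neurospheres from four GBM patients, seven concentrations, 48 h exposure and ATP-based viability; confirmation added three slower-growing patient lines.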
# [7] = test system: astro; experiment: as above; conditions: viability, ATP luminescence, 48 h; series mostly up to 45.9 µM
# How it was run: as §2
# [8] = target: Nuclear receptor subfamily 1 group I member 2 (Rattus norvegicus) (UniProt Q9R1A7); experiment: qHTS assay for small molecule activators of the rat pregnane X receptor (rPXR) signaling pathway (AID 651751; call rule not given here); conditions: rPXR reporter cells, luciferase (One-Glo), 24 h
# Chain of Nuclear receptor subfamily 1 group I member 2 (Rattus norvegicus) (Q9R1A7 whole entry, looked up): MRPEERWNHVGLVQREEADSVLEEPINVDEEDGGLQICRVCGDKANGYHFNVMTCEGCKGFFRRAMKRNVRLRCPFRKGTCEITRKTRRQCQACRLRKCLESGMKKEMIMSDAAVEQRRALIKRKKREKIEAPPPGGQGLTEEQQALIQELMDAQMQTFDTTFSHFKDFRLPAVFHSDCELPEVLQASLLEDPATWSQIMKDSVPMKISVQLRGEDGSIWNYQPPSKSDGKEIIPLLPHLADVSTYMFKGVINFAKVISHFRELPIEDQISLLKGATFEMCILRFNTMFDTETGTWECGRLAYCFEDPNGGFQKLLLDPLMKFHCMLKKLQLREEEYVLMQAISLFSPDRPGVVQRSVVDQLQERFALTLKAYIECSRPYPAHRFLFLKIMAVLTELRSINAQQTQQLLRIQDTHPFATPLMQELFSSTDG
# [9] = qHTS assay to identify inhibitors of the type 1 interferon - major histocompatibility complex class I in skeletal muscle: Counter screen cell viability and HiBit confirmation (AID 1347412); conditions: iHSKM muscle cells + IFN-b, HiBiT or CellTiter-Glo, 24 h; Potency: HiBiT; Viability, at 45.9 µM (top of the series); further: potency means the concentration at half of the fitted maximal effect; nearly all actives have a fitted effect of over 60% in size
# How it was run: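 HLA-B*08:01–HiBiT knock-in immortalized human myoblasts (C25cl48) stimulated with 4.0 ng/ml human IFN-beta and dosed with compound in a 12-point 1:3 titration (top final 46 uM). After 24 hrs at 37 C, HiBiT lytic luminescence or CellTiter Glo ATP read out.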
# [10] = qHTS assay for small molecule activators of the human pregnane X receptor (PXR) signaling pathway (AID 720659; call rule not given here)
# [11] = at 45.9 µM (top of the series), tumour line B
# [12] = at 45.9 µM (top of the series), tumour line D
# [13] = at 46 µM (top of the series), tumour line A
# [14] = at 46.1 µM (top of the series), tumour line C
compound,measurement,setting,value
CCOc1ccn(-c2ccc(F)cc2)c(=O)c1C(=O)Nc1ccc(Oc2ccnc(N)c2Cl)c(F)c1,Potency,[1],inactive
same,Potency,[2],inactive
same,Potency,[3],inactive
same,Potency,[4],inactive
same,Potency,[5],inactive
Cc1ccnc(NS(=O)(=O)c2ccc(NC(=O)Nc3ccc(S(=O)(=O)Nc4nccc(C)n4)cc3)cc2)n1,Potency,[1],inactive
same,Potency,[2],inactive
same,Potency,[3],inactive
same,Potency,[4],inactive
same,Potency,[5],inactive
Cc1[nH]c(=O)c(C#N)cc1-c1ccncc1,Potency,[1],inactive
same,Potency,[2],inactive
same,Potency,[3],inactive
same,Potency,[4],inactive
same,Potency,[5],inactive
same,"activity, negative = cell killing",[6]; [11],-10.7%
same,"activity, negative = cell killing",[6]; [12],4.86%
same,"activity, negative = cell killing",[6]; [13],-23.5%
same,"activity, negative = cell killing",[6]; [14],2.71%
same,"activity, negative = cell killing","[6]; at 91.6 µM (top of the series), tumour line B",-14.8%
same,"activity, negative = cell killing","[6]; at 91.6 µM (top of the series), tumour line D",7.24%
same,"activity, negative = cell killing","[6]; at 99.2 µM (top of the series), tumour line C",-28.5%
same,Potency,[7],inactive
same,max response,[8],2.46%
C[C@H](NC(=O)Cc1cc(F)cc(F)c1)C(=O)N[C@@H]1C(=O)N(C)c2ccccc2-c2ccccc21,Potency,[1],inactive
same,Potency,[2],inactive
same,Potency,[3],inactive
same,Potency,[4],inactive
same,Potency,[5],inactive
Cc1ccc(-n2nc(C(C)(C)C)cc2NC(=O)Nc2ccc(OCCN3CCOCC3)c3ccccc23)cc1,Potency,[1],inactive
same,Potency,[2],inactive
same,Potency,[3],inactive
same,Potency,[4],inactive
same,Potency,[5],inactive
same,"activity, negative = cell killing",[6]; [11],12.9%
same,"activity, negative = cell killing",[6]; [12],-19.4%
same,"activity, negative = cell killing",[6]; [14],-25.6%
CC(c1cc2ccccc2s1)N(O)C(N)=O (stereo not given),Potency,[1],inactive
same,Potency,[2],inactive
same,Potency,[3],inactive
same,Potency,[4],inactive
same,Potency,[5],inactive
same,"activity, negative = cell killing",[6]; [11],-3.78%
same,"activity, negative = cell killing",[6]; [12],-20.5%
same,"activity, negative = cell killing",[6]; [13],-18.2%
same,"activity, negative = cell killing",[6]; [14],-18.9%
same,Potency,[7],inactive
CC(C)OC(=O)C1=CN(C(=O)c2ccc(F)c(F)c2)CC(C)(C)c2c1[nH]c1ccccc21,Potency,[1],inactive
same,Potency,[2],inactive
same,Potency,[3],inactive
same,Potency,[4],inactive
same,Potency,[5],inactive
CS(=O)(=O)c1ccc(C(=O)Nc2ccc(Cl)c(-c3ccccn3)c2)c(Cl)c1,Potency,[1],inactive
same,Potency,[2],inactive
same,Potency,[3],inactive
same,Potency,[4],inactive
same,Potency,[5],inactive
Clc1cccc(Cl)c1NC1=NCCN1,Potency,[1],inactive
same,Potency,[2],inactive
same,Potency,[3],inactive
same,Potency,[4],inactive
same,Potency,[5],inactive
same,"activity, negative = cell killing",[6]; [11],5.06%
same,"activity, negative = cell killing",[6]; [12],-7.27%
same,"activity, negative = cell killing",[6]; [13],-29.3%
same,"activity, negative = cell killing",[6]; [14],0.125%
same,Potency,[7],inactive
Cc1[nH]c(=O)c(C#N)cc1-c1ccc2nccn2c1,Potency,[1],inactive
same,Potency,[2],inactive
same,Potency,[3],inactive
same,Potency,[4],inactive
same,Potency,[5],inactive
same,"activity, negative = cell killing",[6]; [11],-4%
same,"activity, negative = cell killing",[6]; [12],0.316%
same,"activity, negative = cell killing",[6]; [13],-27%
same,"activity, negative = cell killing",[6]; [14],-6.47%
same,Potency,[7],inactive
Cc1cn[nH]c1,Potency,[1],inactive
same,Potency,[2],inactive
same,Potency,[3],inactive
same,Potency,[4],inactive
same,Potency,[5],inactive
same,"activity, negative = cell killing",[6]; [11],0.573%
same,"activity, negative = cell killing",[6]; [12],-5.07%
same,"activity, negative = cell killing",[6]; [13],-17.3%
same,"activity, negative = cell killing",[6]; [14],-3.17%
same,Potency,[7],inactive
c1ccc([C@H]2CN3CCSC3=N2)cc1,Potency,[1],inactive
same,Potency,[2],inactive
same,Potency,[3],inactive
same,Potency,[4],inactive
same,Potency,[5],inactive
same,"activity, negative = cell killing",[6]; [11],-5.9%
same,"activity, negative = cell killing",[6]; [12],-15.5%
same,"activity, negative = cell killing",[6]; [14],-7.79%
same,Potency,[6]; tumour line A,15.8 µM (active)
same,Potency,[7],inactive
Cc1ccc(N(CC2=NCCN2)c2cccc(O)c2)cc1,Potency,[1],inactive
same,Potency,[2],inactive
same,Potency,[3],inactive
same,Potency,[4],inactive
same,"activity, negative = cell killing",[6]; [11],-13.6%
same,"activity, negative = cell killing",[6]; [14],-7.27%
same,Potency,[6]; tumour line A,14.1 µM (active)
same,Potency,[7],inactive
Nc1nc2c(ncn2COCCO)c(=O)[nH]1,Potency,[1],inactive
same,Potency,[2],inactive
same,Potency,[3],inactive
same,Potency,[4],inactive
same,Potency,[5],inactive
same,"activity, negative = cell killing","[6]; at 20 µM (top of the series), tumour line C",-13.6%
same,"activity, negative = cell killing","[6]; at 21.2 µM (top of the series), tumour line B",-4.96%
same,"activity, negative = cell killing","[6]; at 21.3 µM (top of the series), tumour line A",-33.2%
same,Potency,[7],inactive
CN(C)c1ccc(C2Nc3ccc4ccccc4c3C3=C2C(=O)CC(C)(C)C3)cc1Br (stereo not given),Potency,[1],inactive
same,Potency,[2],inactive
same,Potency,[3],inactive
same,Potency,[5],inactive
Cc1cnc(Nc2ccc(OCCN3CCCC3)cc2)nc1Nc1cccc(S(=O)(=O)NC(C)(C)C)c1,Potency,[1],17.8 µM (active)
same,Potency,[2],8.91 µM (active)
same,Potency,[3],7.94 µM (active)
same,Potency,[4],7.94 µM (active)
same,Potency,[5],11.2 µM (active)
same,Potency,[9],6.25 µM (active)
CCCS(=O)(=O)Nc1ccc(F)c(C(=O)c2c[nH]c3ncc(-c4ccc(Cl)cc4)cc23)c1F,Potency,[1],inactive
same,Potency,[2],10 µM (active)
same,Potency,[3],inactive
same,Potency,[5],inactive
Cn1cnc([N+](=O)[O-])c1Sc1ncnc2nc[nH]c12,Potency,[1],3.98 µM (active) and 7.08 µM (active)
same,Potency,[2],1.12 µM (active) and 7.08 µM (active)
same,Potency,[3],inactive
same,Potency,[4],1.12 µM (active) and 3.16 µM (active)
same,Potency,[5],5.62 µM (active) and 7.08 µM (active)
same,"activity, negative = cell killing",[6]; [11],-21.8%
same,"activity, negative = cell killing",[6]; [14],-41.7%
same,Potency,[6]; tumour line A,2.51 µM (active)
same,max response,[8],-0.454% and -2.45%
same,outcome,[10],inactive
Oc1ccc(C2CNCCc3c2cc(O)c(O)c3Cl)cc1 (stereo not given),Potency,[1],inactive
same,Potency,[2],inactive
same,Potency,[3],inactive
same,Potency,[4],inactive
same,Potency,[5],inactive
same,"activity, negative = cell killing",[6]; [14],2.51%
same,Potency,[7],inactive
NC(N)=NC(=O)c1nc(Cl)c(N)nc1N,Potency,[1],inactive
same,Potency,[2],inactive
same,Potency,[3],inactive
same,Potency,[4],inactive
same,Potency,[5],inactive
same,"activity, negative = cell killing",[6]; [12],-15.1%
same,"activity, negative = cell killing",[6]; [13],18.9%
same,"activity, negative = cell killing",[6]; [14],-11.2%
same,Potency,[7],inactive
same,outcome,[10],inactive
